The supplement of paper PMC10849652
Targets with a hit are over-represented here; the source holds about 8,800 in all. About 0.5% of all pairs of compound and target were hits.

Assays:
Assay in all cases: log2 fold change, soluble protein after heating vs DMSO (PISA); higher = thermal stabilisation; K562 lysate, 10 uM; active = over 0.2 and 3.5 SD of the protein, either way, in both replicates (recomputed)
[1] = compound: C1=CC=C(C=C1)[C@H](COC2=CC3=C(C=C2)NC(=O)N3)NC(=O)C4=CC=CN(C4=O)CC5=CC(=C(C=C5)F)F
Outline: (§1)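 To prepare the extract, K562 pellets were dounce-homogenised in PBS pH 7.4 with 1 mM MgCl2, giving crude material at 1 mg/mL protein. This was treated with 10 μM compound for 30 min, then heated in aliquots for 3 min over 48°C-58°C before pooling and addition of NP-40 to 0.5% at 4°C. Centrifugation at 21,000xg for 90 min left soluble protein in the supernatant, which TMTpro 16plex LC-MS/MS quantified with equalised channel sums. Results are log-two fold changes in thermal stability compared with solvent controls, from duplicates.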

[2] = compound: CC1=C(SC2=C1C(=N[C@H](C3=NN=C(N32)C)CC(=O)N)C4=CC=C(C=C4)Cl)C
Outline: as §1

[3] = compound: CC1=C2C(=CC=C1)N=C(N(C2=O)C3=CC=CC=C3C)CN4C=NC5=C(N=CN=C54)N
Outline: as §1

[4] = compound: Cc1sc2c(c1C)C(c1ccc(Cl)cc1)=N[C@@H](CC(=O)OC(C)(C)C)c1nnc(C)n1-2
Outline: as §1

[5] = compound: c1ccc([C@@H]2C[C@H]2NC2CCNCC2)cc1
Outline: as §1

Measured: log2 fold change

FXR1 (UniProt P51114)
inactive: [1] -0.028 | [2] -0.016 | [3] -0.009 | [4] 0.04 | [5] 0.027

EPS8L2 (UniProt Q9H6S3)
inactive: [1] 0.124 | [2] -0.09 | [4] 0.008 | [5] 0.037

EEF1AKMT4 (UniProt P0DPD7)
inactive: [1] -0.061 | [2] 0.027 | [3] -0.036 | [4] 0.017 | [5] -0.063

GBA2 (UniProt Q9HCG7)
inactive: [1] 0.046 | [2] 0.062 | [4] -0.094 | [5] -0.057

FMNL2 isoform 3 (UniProt Q96PY5)
inactive: [4] 0.089

FAM111A (UniProt Q96PZ2)
inactive: [3] -0.008 | [4] -0.097

EIF3I (UniProt Q5TFK1)
inactive: [5] 0.059

EWSR1 (UniProt H7BY36)
inactive: [1] -0.079 | [2] -0.06 | [3] 0.091 | [4] -0.058 | [5] 0.061

GART (UniProt P22102)
inactive: [1] -0.04 | [2] 0.047 | [3] 0.011 | [4] 0.057 | [5] 0.042

FOXJ2 (UniProt Q9P0K8)
inactive: [1] 0.022 | [2] 0.06 | [4] 0.015 | [5] 0.039

ELAVL4 (UniProt P26378)
inactive: [3] 0.018 | [4] -0.079 | [5] 0.095

FAM76B (UniProt Q5HYJ3)
Sequence of UniProt Q5HYJ3 (Q5HYJ3 whole entry, looked up): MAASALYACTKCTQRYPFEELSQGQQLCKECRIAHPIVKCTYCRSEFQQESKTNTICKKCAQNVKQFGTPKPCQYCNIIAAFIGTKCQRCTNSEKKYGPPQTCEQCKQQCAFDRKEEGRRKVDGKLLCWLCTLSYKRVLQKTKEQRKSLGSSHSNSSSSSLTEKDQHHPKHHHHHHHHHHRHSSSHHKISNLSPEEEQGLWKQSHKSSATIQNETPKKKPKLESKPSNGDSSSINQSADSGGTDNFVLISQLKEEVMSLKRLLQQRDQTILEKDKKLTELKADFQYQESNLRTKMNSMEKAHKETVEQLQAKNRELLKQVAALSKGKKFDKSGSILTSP
inactive: [3] 0.066 | [4] 0.038 | [5] -0.099

DYRK1A isoform 2 (UniProt Q13627)
inactive: [1] -0.001 | [2] -0.028 | [5] -0.339

GDE1 (UniProt Q9NZC3)
inactive: [1] -0.085 | [2] -0.076 | [4] -0.067 | [5] 0.394

GCA (UniProt P28676)
inactive: [5] -0.095

ERG28 (UniProt Q9UKR5)
inactive: [1] 0.001 | [2] -0.053 | [4] -0.08 | [5] 0.277

FBXO45 (UniProt P0C2W1)
inactive: [1] -0.079 | [2] -0.177 | [3] -0.004 | [5] 0.053

FLT4 (UniProt P35916)
inactive: [1] 0.006 | [2] -0.04 | [3] -0.031 | [4] 0.098 | [5] -0.408

EVI5L isoform 2 (UniProt Q96CN4)
inactive: [5] 0.036

EPN2 (UniProt I3L356)
inactive: [1] 0.12 | [2] -0.062 | [5] -0.235

FAT2 (UniProt Q9NYQ8)
Sequence of UniProt Q9NYQ8 (Q9NYQ8 whole entry, looked up): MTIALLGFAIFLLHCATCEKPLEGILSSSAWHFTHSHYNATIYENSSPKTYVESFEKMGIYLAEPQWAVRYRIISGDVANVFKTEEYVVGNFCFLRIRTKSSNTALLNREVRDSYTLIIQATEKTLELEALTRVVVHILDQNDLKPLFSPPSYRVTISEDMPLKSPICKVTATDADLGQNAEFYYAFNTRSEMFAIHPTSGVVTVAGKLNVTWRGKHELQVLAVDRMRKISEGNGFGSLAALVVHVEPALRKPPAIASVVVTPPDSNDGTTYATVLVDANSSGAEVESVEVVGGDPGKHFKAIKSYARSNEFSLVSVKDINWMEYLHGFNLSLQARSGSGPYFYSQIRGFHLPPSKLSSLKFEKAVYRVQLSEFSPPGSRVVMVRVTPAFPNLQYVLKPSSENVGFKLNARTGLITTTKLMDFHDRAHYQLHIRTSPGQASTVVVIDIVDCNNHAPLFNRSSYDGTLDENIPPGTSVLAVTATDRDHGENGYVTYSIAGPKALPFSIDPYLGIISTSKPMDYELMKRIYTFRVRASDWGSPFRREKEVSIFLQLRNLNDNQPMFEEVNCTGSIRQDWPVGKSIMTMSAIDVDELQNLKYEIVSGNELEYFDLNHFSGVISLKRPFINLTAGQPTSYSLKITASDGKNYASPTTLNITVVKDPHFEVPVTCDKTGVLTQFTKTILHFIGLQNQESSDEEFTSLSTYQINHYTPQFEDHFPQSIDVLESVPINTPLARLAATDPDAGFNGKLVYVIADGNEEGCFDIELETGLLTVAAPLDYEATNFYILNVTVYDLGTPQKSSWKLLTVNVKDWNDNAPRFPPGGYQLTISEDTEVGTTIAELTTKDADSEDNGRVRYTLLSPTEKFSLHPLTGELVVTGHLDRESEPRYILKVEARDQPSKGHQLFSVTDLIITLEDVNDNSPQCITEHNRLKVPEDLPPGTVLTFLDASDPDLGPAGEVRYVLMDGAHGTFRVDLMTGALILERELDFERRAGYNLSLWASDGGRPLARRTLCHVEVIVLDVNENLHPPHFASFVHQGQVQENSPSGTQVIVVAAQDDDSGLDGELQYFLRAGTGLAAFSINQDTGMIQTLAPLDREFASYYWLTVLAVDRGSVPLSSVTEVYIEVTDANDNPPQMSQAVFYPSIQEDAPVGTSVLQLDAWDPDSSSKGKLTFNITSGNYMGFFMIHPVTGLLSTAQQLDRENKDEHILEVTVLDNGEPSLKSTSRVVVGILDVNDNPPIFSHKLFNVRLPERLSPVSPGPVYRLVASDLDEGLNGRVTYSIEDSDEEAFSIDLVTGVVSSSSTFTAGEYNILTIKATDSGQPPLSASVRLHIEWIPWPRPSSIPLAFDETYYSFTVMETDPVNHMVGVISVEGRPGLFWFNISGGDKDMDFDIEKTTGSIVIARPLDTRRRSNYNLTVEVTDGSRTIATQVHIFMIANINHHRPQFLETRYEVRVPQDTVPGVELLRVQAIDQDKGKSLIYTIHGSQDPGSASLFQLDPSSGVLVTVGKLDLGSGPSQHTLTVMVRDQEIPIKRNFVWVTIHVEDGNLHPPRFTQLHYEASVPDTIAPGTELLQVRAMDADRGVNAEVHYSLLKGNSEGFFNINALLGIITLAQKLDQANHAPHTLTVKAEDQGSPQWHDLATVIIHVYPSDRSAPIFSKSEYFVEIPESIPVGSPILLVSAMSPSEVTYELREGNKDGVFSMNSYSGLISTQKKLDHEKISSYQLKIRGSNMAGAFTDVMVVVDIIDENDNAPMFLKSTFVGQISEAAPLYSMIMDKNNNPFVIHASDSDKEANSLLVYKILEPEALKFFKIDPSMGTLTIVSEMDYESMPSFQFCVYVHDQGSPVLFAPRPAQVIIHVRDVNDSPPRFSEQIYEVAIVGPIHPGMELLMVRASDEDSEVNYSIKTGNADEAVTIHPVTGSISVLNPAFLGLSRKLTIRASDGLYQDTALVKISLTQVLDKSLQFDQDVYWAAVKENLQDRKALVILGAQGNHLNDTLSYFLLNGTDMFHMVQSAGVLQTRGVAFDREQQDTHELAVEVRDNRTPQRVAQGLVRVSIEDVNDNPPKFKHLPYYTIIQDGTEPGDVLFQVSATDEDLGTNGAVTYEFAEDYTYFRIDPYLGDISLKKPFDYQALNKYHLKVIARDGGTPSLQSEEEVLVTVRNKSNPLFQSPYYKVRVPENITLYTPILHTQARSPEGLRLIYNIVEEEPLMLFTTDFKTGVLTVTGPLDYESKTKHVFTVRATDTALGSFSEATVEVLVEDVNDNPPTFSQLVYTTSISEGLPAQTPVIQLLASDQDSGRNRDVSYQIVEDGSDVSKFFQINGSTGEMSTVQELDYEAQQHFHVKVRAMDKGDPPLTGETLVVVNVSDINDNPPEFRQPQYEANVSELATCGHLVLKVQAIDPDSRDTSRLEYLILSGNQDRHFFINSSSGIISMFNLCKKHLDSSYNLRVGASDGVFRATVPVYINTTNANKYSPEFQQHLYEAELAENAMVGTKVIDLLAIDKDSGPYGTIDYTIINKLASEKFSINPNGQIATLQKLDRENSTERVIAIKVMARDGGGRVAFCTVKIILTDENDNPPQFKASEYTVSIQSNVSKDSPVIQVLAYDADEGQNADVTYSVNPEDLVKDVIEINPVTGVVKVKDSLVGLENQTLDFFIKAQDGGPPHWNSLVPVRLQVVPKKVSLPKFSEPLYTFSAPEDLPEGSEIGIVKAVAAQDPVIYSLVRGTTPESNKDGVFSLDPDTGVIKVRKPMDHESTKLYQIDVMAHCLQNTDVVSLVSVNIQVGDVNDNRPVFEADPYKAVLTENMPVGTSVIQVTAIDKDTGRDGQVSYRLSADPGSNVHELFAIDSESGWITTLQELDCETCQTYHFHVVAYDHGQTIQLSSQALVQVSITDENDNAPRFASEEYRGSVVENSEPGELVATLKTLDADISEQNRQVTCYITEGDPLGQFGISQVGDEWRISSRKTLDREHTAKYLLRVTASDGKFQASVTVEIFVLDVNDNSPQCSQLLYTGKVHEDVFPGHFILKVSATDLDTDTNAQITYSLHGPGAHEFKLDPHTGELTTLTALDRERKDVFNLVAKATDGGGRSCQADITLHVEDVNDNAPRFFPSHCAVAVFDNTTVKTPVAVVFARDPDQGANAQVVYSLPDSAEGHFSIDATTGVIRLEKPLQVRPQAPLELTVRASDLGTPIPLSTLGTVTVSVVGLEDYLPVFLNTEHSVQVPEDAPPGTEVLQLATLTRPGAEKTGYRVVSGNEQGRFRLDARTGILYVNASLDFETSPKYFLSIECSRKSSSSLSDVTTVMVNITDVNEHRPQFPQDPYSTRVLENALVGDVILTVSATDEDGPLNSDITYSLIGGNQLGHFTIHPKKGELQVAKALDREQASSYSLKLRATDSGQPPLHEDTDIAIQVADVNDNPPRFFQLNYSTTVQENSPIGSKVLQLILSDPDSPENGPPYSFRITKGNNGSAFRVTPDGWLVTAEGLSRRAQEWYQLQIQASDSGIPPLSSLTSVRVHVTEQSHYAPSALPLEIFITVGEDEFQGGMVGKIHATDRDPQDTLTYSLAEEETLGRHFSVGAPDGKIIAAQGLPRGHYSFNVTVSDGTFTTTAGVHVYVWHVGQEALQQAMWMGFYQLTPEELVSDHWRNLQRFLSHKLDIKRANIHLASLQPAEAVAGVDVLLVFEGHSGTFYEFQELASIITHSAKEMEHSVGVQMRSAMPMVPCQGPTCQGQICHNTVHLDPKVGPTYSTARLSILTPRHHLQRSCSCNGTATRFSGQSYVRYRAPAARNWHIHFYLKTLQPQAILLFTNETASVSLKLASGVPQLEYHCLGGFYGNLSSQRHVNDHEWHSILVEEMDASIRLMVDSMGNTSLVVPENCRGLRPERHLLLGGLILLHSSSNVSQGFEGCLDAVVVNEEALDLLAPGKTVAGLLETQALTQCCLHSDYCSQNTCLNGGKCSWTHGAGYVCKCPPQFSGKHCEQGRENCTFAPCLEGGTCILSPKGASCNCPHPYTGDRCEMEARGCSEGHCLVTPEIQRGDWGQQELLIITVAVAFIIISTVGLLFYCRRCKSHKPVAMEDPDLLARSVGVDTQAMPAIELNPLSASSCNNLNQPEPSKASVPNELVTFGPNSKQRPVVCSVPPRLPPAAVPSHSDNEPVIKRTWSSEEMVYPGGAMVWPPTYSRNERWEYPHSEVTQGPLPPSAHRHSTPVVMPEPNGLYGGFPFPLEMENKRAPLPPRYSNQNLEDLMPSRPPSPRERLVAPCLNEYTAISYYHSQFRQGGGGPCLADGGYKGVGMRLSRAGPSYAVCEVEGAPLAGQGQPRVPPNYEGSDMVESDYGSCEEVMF
inactive: [1] -0.009 | [2] 0.092 | [3] 0.104 | [5] -0.161

EPB41 isoform 4 (UniProt P11171)
inactive: [5] 0.106

GAA (UniProt P10253)
inactive: [1] -0.001 | [2] -0.077 | [3] -0.157 | [5] -0.024

DST isoform 3 (UniProt Q03001)
inactive: [1] -0.039 | [2] -0.033 | [5] 0.586

FTSJ1 isoform 2 (UniProt Q9UET6)
inactive: [3] -0.089 | [5] -0.234

GEMIN2 (UniProt O14893)
inactive: [1] -0.009 | [2] 0.01 | [3] -0.023 | [4] 0.015 | [5] -0.043

GART (UniProt C9JZG2)
inactive: [1] -0.131 | [2] 0.086 | [5] -0.366

FOXL2 (UniProt P58012)
inactive: [1] 0.135 | [2] 0.129 | [4] 0.166

FAT1 (UniProt Q14517)
inactive: [5] -0.092

GC isoform 3 (UniProt P02774)
Sequence of UniProt P02774 (P02774 whole entry, looked up): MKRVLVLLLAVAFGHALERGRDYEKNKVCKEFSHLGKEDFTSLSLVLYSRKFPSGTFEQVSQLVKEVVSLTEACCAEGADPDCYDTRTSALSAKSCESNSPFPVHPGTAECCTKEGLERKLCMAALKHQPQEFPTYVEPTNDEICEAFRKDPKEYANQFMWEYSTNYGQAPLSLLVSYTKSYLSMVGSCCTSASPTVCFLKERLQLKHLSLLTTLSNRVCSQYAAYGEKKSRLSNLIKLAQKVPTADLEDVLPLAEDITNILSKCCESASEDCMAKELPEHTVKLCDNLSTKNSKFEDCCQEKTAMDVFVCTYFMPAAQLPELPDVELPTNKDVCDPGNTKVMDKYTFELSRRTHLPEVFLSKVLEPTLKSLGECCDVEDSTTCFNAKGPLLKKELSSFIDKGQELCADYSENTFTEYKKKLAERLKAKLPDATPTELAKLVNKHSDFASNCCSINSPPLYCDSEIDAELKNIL
inactive: [3] 0.007 | [4] -0.138 | [5] 0.107

FAM204A (UniProt Q9H8W3)
inactive: [3] -0.102 | [5] -0.035

EID1 (UniProt Q9Y6B2)
inactive: [4] 0.024 | [5] -0.022

FNDC3A (UniProt Q9Y2H6)
inactive: [5] -0.136

DTL (UniProt Q9NZJ0)
inactive: [1] 0.033 | [2] 0.038 | [3] 0.089 | [4] -0.032 | [5] -0.01

EIF2AK3 (UniProt Q9NZJ5)
inactive: [4] 0.025 | [5] 0.041

EHHADH (UniProt Q08426)
inactive: [1] 0.035 | [2] -0.143 | [4] -0.086 | [5] 0.031

ESRRB isoform 1 (UniProt O95718)
inactive: [1] -0.147 | [2] 0.109 | [5] 0.321
